# HT1080NT lethal = kills 2HG-producing HT-1080-NT fibrosarcoma cells; Potency, µM (titrated, usually from 46.1 µM), for the others: at the highest dose activity, negative = less viability, actives largely listed as cytotoxic; AID 686970; HT-1080-NT fibrosarcoma viability, CellTiter-Glo ATP luminescence, 48 h; 360,000 compounds, 1.6% hits;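 further: NT is the 2HG producing partner of a matched IDH1 knockdown line; 0% = DMSO-treated cells and -100% = media-only wells without cells; nearly all actives have a fitted effect of over 55% in size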
#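 Compounds were tested in concentration-response format on HT-1080-NT cells for 48 hours at 37 degrees C. Cell viability came from CellTiter-Glo luminescence; curves were classified by r2, response magnitude and activity.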
# KB-3-1 tox = kills parental KB-3-1 adenocarcinoma cells. KB-3-1 viability, CellTiter-Glo ATP luminescence, 72 h. Potency, µM (series often up to 46.1 µM), hits mostly cytotoxic. 400,000 compounds, 1.4% hits; further: on the % scale 0 is the no-effect control and ±100 the full control effect; nearly all actives have a fitted effect of over 60% in size
#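 Multi-concentration cytotoxicity screen in KB-3-1 cells grown in DMEM lacking phenol red with 10% FBS. After 72 h at 37 °C with compound, ATP-dependent luminescence was recorded.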
# KB-V1 cytotox = KB-V1 MDR subline cytotoxicity. KB-V1 MDR cells viability, CellTiter-Glo, 72 h. Potency, µM (top dose mostly 46.1 µM), hits mostly cytotoxic. 400,000 compounds, 3.4% hits. AID 1347076; further: on the % scale 0 is the no-effect control and ±100 the full control effect; nearly all actives have a fitted effect of over 60% in size
#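 qHTS viability screen in drug-selected KB-V1 MDR cells: 72 h compound treatment at 37 degrees C, ATP luminescence end point.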
# HT1080 IDH1KD tx = kills HT-1080 cells with IDH1 knockdown. AID 686971. Potency, µM (highest dose often 46.1 µM), inactives show at the top dose activity, negative = toxicity, hits mostly cytotoxic. 360,000 compounds, 2% hits. HT-1080 IDH1 knockdown viability, ATP luminescence, 48 h;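 further: 0% = DMSO wells and -100% = cell-free medium wells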
#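 In this qHTS, HT-1080 cells depleted of IDH1 are exposed for 48 h at 37 °C to compound titrations. Toxicity is scored from CellTiter-Glo luminescence, with DMSO as full viability and medium alone as none.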
# SW480 rerep = induces DNA re-replication in SW480 colon adenocarcinoma cells; SW480 DNA re-replication, Hoechst DNA content imaging, 48 h; AID 624297; Potency, µM (titrated, usually from 46.1 µM), inactives show at the highest dose re-replication activation, usual class: activators; 340,000 compounds, 1.8% hits; further: % of control where 0% means no effect; nearly all actives have a fitted effect of over 55% in size
#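 First, 250 cells per well were seeded. Next, compound or vehicle (23 nL) was pinned in, plates sat 48 hr at 37 C. Finally Hoechst was added for 40 min before fluorescence scanning.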
# MCF10A rerep = DNA re-replication induction in MCF 10a cells; MCF 10A DNA re-replication, Hoechst nuclear intensity, 48 h; Potency, µM (top dose mostly 46.1 µM), inactives show at the top dose activity, positive = re-replication, actives largely listed as activators; 350,000 compounds, 2.9% hits; further: % of control where 0% means no effect; nearly all actives have a fitted effect of over 50% in size
# Starred values were filed as active, the others as inactive; i = inactive; ? = inconclusive; · = no result shown; [ ] = remark or other dose. This is a sample that favours compounds with a hit; in the whole collection about 7.9% have one here. The call rests on the fitted dose curve; in most records, active means well fitted curve in the direction sought with a large enough effect; inconclusive means small, poorly fitted or top-dose-only effect, or another doubt; inactive means no such curve, though single readings can be large; an effect the other way counts as inactive or inconclusive. Potency means the concentration at half of the fitted maximal effect.
SMILES,HT1080NT lethal,KB-3-1 tox,KB-V1 cytotox,HT1080 IDH1KD tx,SW480 rerep,MCF10A rerep
Cn1c(=N)n(CC(=O)c2cccs2)c2ccccc21,-6%,i,i,0%,-5%,-13%
COC(=O)c1cc2oc3ccccc3c2n1Cc1nc(-c2cccc(C)c2)oc1C,·,i,i,·,·,·
Cc1ccc2cc(C(c3nnnn3CC3CCCO3)N3CCCC4(CCCCC4)C3)c(=O)[nH]c2c1 (centres undefined),5%,i,15µM*,6%,-2%,-7%
CCOc1cc(Br)cc(C2NC(=O)c3c(sc4c3CCN(C)C4)N2)c1O (centres undefined),·,i,?,·,·,·
CC(=O)Nc1ccc(NC(=O)C2CCC(N3C(=O)C4C5C=CC(C6CC56)C4C3=O)CC2)cc1 (centres undefined),-1%,i,i,-2%,2%,23µM*
Cc1ccc(NC(=O)c2c3c(nc4ccccc24)C(=O)N(C2CCCCC2)C3)cc1F,·,i,i,·,·,·
Cc1noc(C)c1C(=O)N1CCC1(C)C(=O)NS(=O)(=O)c1ccccc1C(F)(F)F (centres undefined),4%,i,i,2%,·,·
COc1cc(OC)c(NS(=O)(=O)c2ccc3c(c2)NC(=O)CCS3)cc1Cl,·,18µM*,?,·,·,·
CC(=O)OCC(=O)C1(O)CCC2C3CC(C)C4=CC(=O)C=CC4(C)C3=CCC21C (centres undefined),3%,i,i,2%,-4%,1%
COc1ccc(-c2cc(C(F)(F)F)n3nc(C(=O)NCCCn4ccnc4)cc3n2)cc1,-2%,i,i,-1%,?,13µM*
Cc1cc2c(cc1C)C(c1ccccc1OC(C)C)CC(=O)N2 (centres undefined),4.1µM*,5.8µM*,?,2.3µM*,5.2µM*,1.5µM*
Cc1c(C(=O)CN2CCN(c3ccccc3)CC2)c2ccccc2n1C,-19%,i,i,-11%,-8%,10%
Cc1csc(NC(=O)c2cc(-c3ccccc3)nc3ccccc23)n1,-23%,?,2.3µM*,-24%,-47%,?
O=C(NCCc1nc2ccccc2[nH]1)c1ccc(F)cc1,0%,?,12µM*,-19%,3%,1%
Cc1ccc([C@H]2C[C@H](n3cc(-c4ccc(F)cc4)nn3)[C@@H](O)CN2CC2CCCCC2)cc1,9%,?,?,7%,·,·
CN(C)/N=C/c1c(O)ccc2ccccc12,-1%,i,i,-6%,-6%,-4%
CC1(C)Cc2ccccc2-c2n[nH]c(=S)n21,14µM*,i,?,11µM*,0%,2%
Cc1ccc(S(=O)(=O)N2CCN(c3ncnc4sccc34)CC2)cc1C,?,?,5.2µM*,?,8%,?
C=CCNc1nc(N2CCCCC2)c(C#N)c2c1CN(Cc1ccccc1)CC2,?,?,i,?,?,16µM*
Cc1cc(C(=O)NCCc2ccc(Cl)cc2)no1,-5%,i,i,3%,-25%,6.5µM*
O=C(Nc1ncc(Cc2ccc(SC(F)F)cc2)s1)c1ccccc1,4.6µM*,1.5µM*,2.1µM*,6.5µM*,6.5µM*,?
Cc1nn(Cc2ccc(Cl)cc2)c(C)c1NC(=O)CSc1nc2c(c(C(F)(F)F)n1)CCc1ccccc1-2,3%,i,8.2µM*,2%,?,?
Cc1cccc(N2CCN(C(=O)CS(=O)(=O)c3cccc4nsnc34)CC2)c1C,·,i,i,·,·,·
Fc1ccc(C2c3cccn3CCN2C(=S)Nc2cccc(Br)c2)cc1 (centres undefined),?,?,?,?,-1%,23µM*
Cc1ccc(NC(=S)NC(=O)c2c(-c3ccccc3Cl)noc2C)cc1,10%,i,21µM*,5%,-5%,16%
SMILES,HT1080NT lethal,KB-3-1 tox,KB-V1 cytotox,HT1080 IDH1KD tx,SW480 rerep,MCF10A rerep
CS(=O)(=O)Nc1cccc(C(=O)CC2(O)C(=O)Nc3ccccc32)c1 (centres undefined),-6%,i,i,-6%,-14%,2%
C/C(=N\Nc1cc(C)nc(-c2ccccc2O)n1)c1ccccc1,?,i,i,?,?,?
CCOC(=O)c1c(-n2cnnn2)sc2c1CCCC2,2%,i,i,3%,1%,3%
CC(=O)NC(c1ccc(C)cc1)c1cc(Cl)c2cccnc2c1O (centres undefined),-27%,5.8µM*,?,?,2.9µM*,?
COc1ccc(C(=O)Nn2c(SCC(=O)NC3CCCCC3)nc3ccccc3c2=O)cc1,?,i,18µM*,-21%,-12%,9%
CCCNC(=O)C1CCC(Cn2c(=O)c3sccc3n(CC(=O)NCc3ccccc3)c2=O)CC1 (centres undefined),·,i,?,·,·,·
CCS(=O)(=O)N1CCc2cc(C(=O)Nc3cc(OC)c(Cl)cc3OC)ccc21,·,i,i,·,·,·
CCCCCNC(=O)CCCCCn1c(=O)[nH]c2ccsc2c1=O,·,i,?,·,·,·
COC(=O)c1cc2c(=O)n3ccccc3nc2n(Cc2cccnc2)c1=N,2%,i,i,9%,?,?
O=C(NCc1ccco1)c1cccc2c1C(=O)c1ccc(N3CCC(Cc4ccccc4)CC3)cc1S2(=O)=O,0%,i,i,-2%,?,?
COc1ccc(NC(=O)[C@H](COCc2ccccc2)NC(=O)OC(C)(C)C)cc1,2%,i,5.2µM*,-2%,10%,5%
Cc1[nH]c2ccccc2c1C(=O)C(=O)N1CCN(c2cccc(Cl)c2)CC1,-7%,?,i,?,?,21µM*
Cc1cccc(NC(=O)CCNS(=O)(=O)c2cccc3nonc23)c1C,0%,i,i,8%,-4%,1%
O=S(Cc1ccc(Br)cc1)Cc1nnc(SCc2ccc(Cl)cc2)n1-c1ccccc1 (centres undefined),-3%,?,2.3µM*,-22%,-4%,?
CCCCNC(=O)C1CCN(c2nc3ccccc3nc2C(F)(F)F)CC1,·,i,i,·,·,·
CCC1CCCCN1C(=O)COc1cccc2c1CCN(C)C2=O (centres undefined),-1%,i,21µM*,5%,-5%,-4%
O=C(Nc1ccn(CCCN2CCN(Cc3cccc4ccccc34)CC2)c(=O)n1)OCc1ccccc1,?,?,18µM*,-21%,·,·
CCNC(=S)N/N=C/c1ccc(OCC(=O)Nc2ccc(C)cc2)cc1,5.6µM*,i,?,10µM*,?,?
CCOc1cc(OCC)cc(C(=O)N2CCC[C@H]2C(=O)N2CCC[C@H]2C(=O)NCc2cccc(OC)c2)c1,2%,i,i,6%,·,·
